This passage reports fold change results from PubChem BioAssay AID1259312 (Keith Lab, Institute of Cancer Science, University of …, 2017).

The campaign covered roughly 4,500 compounds. About 200 (4.4%) were called active. Shown is part of a subset that was picked to be rich in actives. Values without a mark were called inactive.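 Rule for the calls: active = cell survival measured by absorbance rises more than 2.5-fold over infected cells without compound; inactive = the rest.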

The nature of the experiment: survival after telomere uncapping, modulators, primary screen, cell-based (AID 1259312).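 Note: virus expresses mutant telomerase RNA that uncaps telomeres and kills cells; compound added 2 days after infection so exposure lasts 3 days.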 The settings on record: HCT116 + Ad-hTR-mut, MTT, 5 d; at 10 µM, hits give high values.
For the compound `OCCOc1c(Cl)cc(Cl)c2cccnc12`, the fold change is -1.42.
The result for `CCOC(=O)c1c(NC(=O)c2ccco2)sc(C(=O)N2CCCC2)c1C` reads -2.09.
For `CCOC(=O)c1c(NC(=O)CCl)sc2c1CCN(C(=O)OCC)C2` the value was -1.2.
For `CCCSc1nnc(-c2ccc(Cl)cc2Cl)o1` the value was 2.03; for `Cc1nn(-c2ccccc2)c(Cl)c1N=Nc1c(C)nn(-c2ccccc2)c1Cl`, -1.52; for `CCc1sc(C(C2C(=O)CC(C)(C)CC2=O)C2C(=O)CC(C)(C)CC2=O)cc1[N+](=O)[O-]`, 3.11 (active).
In the case of `NS(=O)(=O)c1cc(C(=O)O)c(Cl)cc1Cl`, the fold change is -1.78.
The result for `Clc1ccc(CSc2nnc(-c3ccccc3Cl)o2)c(Cl)c1` reads 3.91 (active).
The result for `CN(C)CCNc1ccc(Cl)cc1[N+](=O)[O-]` reads 1.53; that for `Cc1cc(C)nc(SCCC(=O)O)n1`, -2.76; that for `NC1CCCc2c1[nH]c1ccc(Br)cc21` (stereo not given), -11.
For `O=C1CN(C(=O)Cn2c(=O)oc3ccccc32)c2ccccc2N1` the value was -1.03; for `CC(Nc1cc(Cl)ccc1[N+](=O)[O-])C12CC3CC(CC(C3)C1)C2` (stereo not given), -1.01.
`O=S(=O)(Nc1nc2ccccc2nc1N1CCOCC1)c1ccccc1`: the fold change was -1.42.
On to `CCCCCCCCCCCC(=O)Nc1nccs1`, for which the fold change was -1.36.
The result for `c1ccc2cc3[nH]c(CN4CCOCC4)nc3cc2c1` reads 1.25; that for `O=C(Nc1ccccc1)Nc1snnc1C(=O)O`, 4.77 (active); that for `C=CC[C@H]1CC=C[C@H](CC=C)N1C(C)=O`, -1.11.
On to `O=C(O)CCCn1c(=O)n(CCCC(=O)O)c2ccccc21`, for which the fold change was 3.81 (active).
Take `CCc1ccc(C2C(C#N)=C(N)OC3=C2C(=O)CCC3)s1` (stereo not given): the fold change is 1.35.
For the compound `CCSCCOC(=O)C1=C(C)NC2=C(C(=O)CCC2)C1c1ccsc1` (stereo not given), the fold change was -1.16.
`Nc1cc2ccccc2cc1N`: the fold change is -1.17.
For the compound `N#CC1=C(N)C(C#N)(C#N)C(c2ccc(Cl)cc2Cl)C2CCCC=C12` (stereo not given), the fold change was -4.43.
The result for `O=c1ccc2ccccc2[nH]1` reads -1.85; that for `COCCCN1C(=O)/C(=C/c2cccs2)SC1=S`, -1.09; that for `N#CC1=C(N)C(C#N)=c2s/c(=C/c3c(F)cccc3Cl)c(=O)n2C1c1c(F)cccc1Cl` (stereo not given), 2.98 (active).
In the case of `CC1CC2=C(C(=O)O1)C(c1cccs1)C(C#N)=C(N)O2` (stereo not given), the fold change was 2.62 (active).
As to `O=S(=O)(NCCn1cccc1)c1ccc2ccccc2c1`, the fold change is 1.09.
For `Cn1cc([N+](=O)[O-])c(C(=O)n2cccn2)n1`, the fold change was -1.36.
As to `S=c1n(CN2CCCCC2)nc(-c2ccccc2)n1-c1ccccc1`, the fold change was 3.46 (active).
For `CC1SC2(C(=O)Nc3ccccc32)N(c2cccc(Br)c2)C1=O` (stereo not given) the value was -4.19.
For `C(=Nc1ccc2[nH]ncc2c1)c1ccc2c(c1)OCO2` the value was -2.04; for `CS(=O)(=O)N1CCc2cc(S(=O)(=O)N3CCC(c4ccccc4)CC3)ccc21`, 1.49.
For the compound `CC(C)N1C=C(Cc2ccc(F)cc2)C2=C(C1)C(c1ccc(F)cc1)C(C#N)=C(N)O2` (stereo not given), the fold change is 1.45.
On to `Clc1ccc(-c2nnc(SCc3ccccc3)o2)c(Cl)c1`, for which the fold change is 2.08.
The result for `COCCNC(=O)C(=O)NCCC1=CCCCC1` reads 1.05; that for `O=c1[nH]nc(C[N+](=O)[O-])c2ccccc12`, 1.05; that for `COc1cc(C2C(C(=O)OC3CCCCC3)=C(C)NC3=C2C(=O)CC(C)(C)C3)cc(OC)c1OC` (stereo not given), -1.82.
The result for `COc1ccc(N2C(=O)/C(=C\N3CCN(C)CC3)SC2=S)cc1` reads -1.11; that for `O=S(=O)(Nc1ccc(Br)cc1)c1ccccc1`, 2.66 (active).
As to `NCCNC(=O)c1nonc1N`, the fold change is 1.63.
The result for `Brc1ccccc1-c1nnc(C(c2ccccc2)c2ccccc2)o1` reads -1.33; that for `C[C@H](CCC(=O)O)[C@H]1CC[C@H]2[C@@H]3[C@H](O)C[C@@H]4C[C@H](O)CC[C@]4(C)[C@H]3C[C@H](O)[C@]12C`, -1.01; that for `Cc1cc(C)n(C(=O)c2nn(C)cc2[N+](=O)[O-])n1`, 1.61.
The result for `CN(C)CCCNc1ccc([N+](=O)[O-])cc1Cl` reads 3.8 (active); that for `O=C(c1cccs1)[C@H]1CCCC[C@H]1C(=O)O`, 1.2; that for `O=C1N=C(N2CCOCC2)S/C1=C\C1=Cc2ccccc2OC1`, -1.34.
The result for `Cc1cc(-c2ccco2)c(C#N)c(SCC(=O)C(F)(F)F)n1` reads 1.03; that for `Cc1[nH]nc2c1C1(C(=O)Nc3cc(Br)ccc31)C(C#N)=C(N)O2` (stereo not given), 3.96 (active); that for `COC(=O)C1=C(C)OC(N)=C(C#N)C1c1cccs1` (stereo not given), -1.65.
As for `CCNC(=S)Nc1ccc(Br)cc1`, the fold change was -2.77.
For `NNc1cc(Cl)ccc1[N+](=O)[O-]` the value was 3.68 (active).
Consider `O=S(=O)(NC1CCCCCC1)c1ccc(Cl)cc1`, for which the fold change is 1.1.
The result for `CC(=O)Nc1ccc2nc(SCC(=O)Nc3nccs3)sc2c1` reads -1.04; that for `S=c1[nH]nc(-c2cccs2)n1-c1ccccc1`, -1.22; that for `O=C(Nc1ccc2c(c1)OCCO2)C1CC(=O)N(C2CCCCC2)C1` (stereo not given), -1.27.
On to `COc1cc(N=Cc2cc3ccccc3nc2Cl)c(OC)cc1Cl`, for which the fold change is 3.58 (active).
For `CCOc1ccc(-n2c(C)cc(C(=S)N3CCOCC3)c2C)cc1` the value was -3.28; for `O=[N+]([O-])c1cccc(S(=O)(=O)N2CCCC2)c1`, 3.3 (active).
The result for `O=C(O)CN(CP(=O)(O)O)CP(=O)(O)O` reads -4.38.
On to `COCCCNS(=O)(=O)c1cc(Cl)ccc1Cl`, for which the fold change is -1.38.
The result for `O=c1[nH]cnc2sc3c(c12)CCCC3` reads 1.23.
For `COc1ccc(-c2nc3sc(-c4ccc(OC)c(OC)c4)nc3s2)cc1OC` the value was -4.78; for `S=c1[nH]ccn1-c1ccccc1`, 1.02; for `Cc1ccc(-c2nnc(CSc3nnc(-c4ccccc4)o3)o2)n1C`, -1.36.
For `Cc1cc(C)cc(OCC(=O)N=Nc2c(O)[nH]c3ccccc23)c1` the value was “inactive”; for `Nc1ccc(N2CCCC2)c(C(F)(F)F)c1`, 1.69.
Consider `S=C(Nc1ccccc1)N1CCOCC1`, for which the fold change is 3.11 (active).
The result for `CCOC(=O)CO/N=C(\C(=O)O)c1ccn[nH]1` reads “inactive”; that for `O=C1C=CC(=O)N1c1ccc(Cl)c(Cl)c1`, -1.48.
